From PubChem BioAssay (NCATS) come the findings set out here.

The nature of this assay: qHTS profiling of the MIPE4 collection as inhibitors of Plasmodium falciparum (DD2) proliferation (AID 743345). Particulars: P. falciparum Dd2 in erythrocytes, SYBR Green DNA, 72 h; at 28.5 µM (top of the series) unless noted. The text has this:
Plasmodium falciparum is a virulent malarial parasite that kills 1-2 million people worldwide each year. Transmitted by mosquitoes, the sporozoite form of the parasite enters the blood stream to infect hepatocytes, where they become merozoites that infect red blood cells (erythrocytes). Within erythrocytes, merozoites begin a […] cycle of growth and division, after which the parasite is released to infect new red blood cells. Gametocytes, which form within erythrocytes as well, circulate in the bloodstream and are ingested by the mosquito, thereby completing the life cycle. To profile malarial isolates for differential chemical responses and to identify inhibitors of malarial growth, an assay that measures P. falciparum growth and replication within erythrocytes was employed. This assay uses a DNA binding fluorescent dye (SYBR Green) to detect parasite DNA following cell lysis. Because mature erythrocytes lack DNA, only Plasmodium-derived DNA is detected.
The SYBR Green viability assay was adapted from a method described previously (Plouffe et al., 2008). For screening 3 ul culture medium was dispensed into 1536 well black clear bottom plates (Aurora Biotechnologies) using a Multidrop Combi (Thermo Fisher Scientific Inc.), 23 nL compounds in DMSO were added by a pin tool (Kalypsys), and 5 ul of erythrocytes infected with P. falciparum (0.3% parasitemia, 2.5% hematocrit final concentration) were added. The plates were incubated at 37 C in a humidified incubator in 5% CO2 for 72 h, and 2 ul lysis buffer (20 mM Tris HCl, 10 mM EDTA, 0.16% saponin, 1.6% triton X, 10X SYBR Green I supplied as 10,000X […] by Invitrogen) was added to each well. The plates were mixed for 25 sec with gentle shaking and incubated overnight at room temperature in the dark. The following morning, fluorescence intensity at 485(14) nm excitation and 535(25) nm emission wavelengths was measured on an EnVision (Perkin Elmer) plate reader. Plate reads were normalized relative to the control inhibitor (0.29 uM artemisinin) and vehicle (DMSO) wells present on each plate and then corrected by an algorithm using vehicle-only control plates at the beginning and end of the compound plate stack.
Consider `CC(=O)O[C@]1(C(C)=O)CC[C@H]2[C@@H]3C=C(Cl)C4=CC(=O)[C@@H]5C[C@H]5[C@]4(C)[C@@H]3CC[C@@]21C`, for which the parasite growth remaining, % of DMSO control (lower = more inhibition) worked out at 22.5%. As for `CC[C@H](C=C[C@@H](C)[C@H]1CC[C@H]2[C@@H]3CC=C4C[C@@H](O)CC[C@]4(C)[C@@H]3CC[C@]12C)C(C)C`, the figure is 104% [at 9.64 µM]; as for `CNC(=O)[C@H](Cc1ccccc1)NC(=O)[C@H](CC(C)C)[C@H](CSc1cccs1)C(=O)NO`, 8.14%. As for `COc1cc2c(cc1OC)CC(=O)N(CCCN(C)C[C@H]1Cc3cc(OC)c(OC)cc31)CC2`, the figure is 98.4%; as for `COc1nc(C)cnc1NS(=O)(=O)c1cccnc1-c1ccc(-c2nnco2)cc1`, 100%; as for `CCCCCCOC(=O)N=C(N)c1ccc(NCc2nc3cc(C(=O)N(CCC(=O)OCC)c4ccccn4)ccc3n2C)cc1`, 28.2%. As for `COc1c(C)c2c(c(O)c1CC=C(C)CCC(=O)OCCN1CCOCC1)C(=O)OC2`, the figure is 18.6%; as for `CCC(=O)OCC(=O)[C@@]1(OC(=O)CC)[C@@H](C)C[C@@H]2[C@H]3CCC4=CC(=O)C=C[C@]4(C)[C@@]3(F)[C@@H](O)C[C@@]21C`, 64.4%; as for `NCC1CCC(C(=O)O)CC1` (stereo not given), 105%. As to `Cc1ccc(NC(=O)c2ccc(CN3CCN(C)CC3)cc2)cc1Nc1nc(-c2cccnc2)cs1`, the parasite growth remaining, % of DMSO control (lower = more inhibition) is 12%. As for `O=C(c1ccc(C=Cc2n[nH]c3ccccc23)cc1)N1CCNCC1`, the figure is 31.2%; as for `OC[C@H]1O[C@@H](Oc2ccc(O)cc2)[C@H](O)[C@@H](O)[C@H]1O`, 94.8%; as for `NC(N)=Nc1nc(CSCCC(N)=NS(N)(=O)=O)cs1`, 98.2%.

With `CCN(CCO)CCCOc1ccc2c(Nc3cc(CC(=O)Nc4cccc(F)c4)[nH]n3)ncnc2c1`, the parasite growth remaining, % of DMSO control (lower = more inhibition) stood at 11.6%. As for `O=C(O)Cc1cccc(OCCCN(Cc2cccc(C(F)(F)F)c2Cl)CC(c2ccccc2)c2ccccc2)c1`, the figure is 42.2%. As for `O=C1C(c2c(O)[nH]c3ccccc23)=Nc2ccccc21`, the figure is 86.5%. As for `Cc1nc2c([nH]1)CCN(C(=O)c1ccc(NC(=O)c3ccccc3-c3ccccc3)cc1)c1ccccc1-2`, the figure is 8.18%; as for `CC(C)(F)C[C@H](N[C@@H](c1ccc(-c2ccc(S(C)(=O)=O)cc2)cc1)C(F)(F)F)C(=O)NC1(C#N)CC1`, 64.3%.

As to `Cc1ccc(NC(=O)c2cccc(N(C)C)c2)cc1NC(=O)c1ccc(O)cc1`, the parasite growth remaining, % of DMSO control (lower = more inhibition) was found to be 87.3%.

`CCCC1OC2C[C@@H]3[C@H]4CCC5=CC(=O)C=C[C@]5(C)[C@H]4C(O)C[C@]3(C)[C@]2(C(=O)CO)O1` (stereo not given in full): the parasite growth remaining, % of DMSO control (lower = more inhibition) worked out at 20.2%. As for `FC(F)(F)c1ccc(C=Cc2nc(COc3ccc(CCCCn4ccnn4)cc3)co2)cc1`, the figure is 85.5%; as for `CCC(c1ccc(O)cc1)C(CC)c1ccc(O)cc1` (stereo not given), 90%; as for `Cc1cc(-c2ncc(CC(=O)Nc3ccc(-c4cnccn4)cn3)cc2C)ccn1`, 87.9%. As for `Cc1ccc2c(c1)C(=O)[C@]1(O)CCN(c3ccccc3)C1=N2`, the figure is 90.7%. As for `C[C@@H]1CCO[C@H]2Cn3cc(C(=O)NCc4ccc(F)cc4F)c(=O)c(O)c3C(=O)N12`, the figure is 53.9%; as for `CCOc1ccccc1N=Nc1c(C)[nH]n(-c2nc(-c3ccccc3)cs2)c1=O`, 102%; as for `CN(C)c1nc(Cc2ccc(NC(=O)c3ccc(C(F)(F)F)cc3)cc2)nc(N(C)C)c1CC(=O)O`, 90.9%. With `CCOC(=O)[C@H](CCc1ccccc1)N[C@@H](C)C(=O)N1CCCC1C(=O)O` (stereo not given in full), the parasite growth remaining, % of DMSO control (lower = more inhibition) worked out at 91.5%. With `CN1CC(=O)N2C(Cc3c([nH]c4ccccc34)[C@H]2c2ccc3c(c2)OCO3)C1=O` (stereo not given in full), the parasite growth remaining, % of DMSO control (lower = more inhibition) is 17.5%. As for `C[C@]12C=CC(=O)C=C1CC[C@@H]1[C@@H]2[C@@H](O)C[C@@]2(C)[C@@H]1CC[C@]2(O)C(=O)CO`, the figure is 100%.

With `CC1=C(C(=O)Nc2cc3cn[nH]c3cc2F)C(c2ccc(C(F)(F)F)cc2)CC(=O)N1` (stereo not given), the parasite growth remaining, % of DMSO control (lower = more inhibition) stood at 8.5%. As for `O=C1Nc2ccc(I)cc2C1=Cc1cc(Br)c(O)c(Br)c1`, the figure is 30.6%. Take `CN[C@@H](C)[C@H]1[C@H](O)C[C@@]2(C)[C@@H]3CC[C@H]4C(C)(C)[C@@H](NC)CC[C@@]45C[C@@]35CC[C@]12C`: the parasite growth remaining, % of DMSO control (lower = more inhibition) worked out at 50.3%. As for `CNc1nc(Nc2ccc(C(=O)N3CCOCC3)cc2OC)ncc1Cl`, the figure is 90.3%; as for `COc1nccc(-c2c(-c3ccc(F)cc3)ncn2C2CCC(O)CC2)n1` (stereo not given), 80%; as for `CO[C@H]1C=CO[C@@]2(C)Oc3c(C)c(O)c4c(O)c(c(C=NN5CCN(C)CC5)c(O)c4c3C2=O)NC(=O)C(C)=CC=C[C@H](C)[C@H](O)[C@@H](C)[C@@H](O)[C@@H](C)[C@H](OC(C)=O)[C@H]1C`, 11.4% [at 5.51 µM]. As for `Cc1cnc(Nc2cccc(CN3CCOCC3)c2)nc1Nc1cccc(S(=O)(=O)NC(C)(C)C)c1`, the figure is 8.36%; as for `COc1ccc(CCN(C)CCCOc2ccc(S(=O)(=O)c3[nH]c4ccccc4c3C(C)C)cc2)cc1OC`, 26.3%. As for `OCCn1cc(-c2ccc3c(c2)CCC3=NO)c(-c2ccncc2)n1`, the figure is 83.9%. For the compound `CCNC(=O)[C@H]1O[C@@H](n2cnc3c(N)nc(NCCc4ccc(CCC(=O)O)cc4)nc32)[C@H](O)[C@H]1O`, the parasite growth remaining, % of DMSO control (lower = more inhibition) was determined as 110%.
